# SKKanGAS inh = SKKanGAS growth inhibition; S. pyogenes SKKanGAS, kanamycin growth, BacTiter-Glo, 6 h; inhibition, % at 7.5 µM; 300,000 tested, 1.3% active;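 active = mean replicate score, as percent of positive control median, at least 50; inconclusive = mean below 50 but one replicate at or above 50; inactive = mean and every replicate below 50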;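 note: strain carries kanamycin resistance gene driven by streptokinase promoter and grows in 40 µg/ml kanamycin; loss of luminescence reflects streptokinase promoter inhibition or plain growth inhibition; 0% = median of DMSO wells and 100% = positive control at its reference dose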
# PfHsp90 set2 = inhibits growth of yeast expressing Plasmodium falciparum Hsp90; S. cerevisiae expressing PfHsp90, BacTiter-Glo ATP, 48 h; yeast lacking PDR1 and PDR3 efflux regulators; inhibition, % at 9.4 µM; 310,000 tested, 0.32% active;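 active = every replicate shows inhibition above about 80%, whatever the replicate mean, limit read from the data; inconclusive = mean inhibition reaches the set limit but some replicate falls short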;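 note: 0% = DMSO neutral controls and 100% = 20 µM radicicol positive controls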
# tim10-1 inh = growth inhibitors of tim10-1 mutant yeast; 330,000 tested, 2.2% active; S. cerevisiae tim10-1 ts strain growth, BacTiter-Glo, 24 h; inhibition, % at 20 µM;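 active = inhibition of at least 40%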;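 note: mutant grown at 25 °C; 0% = DMSO wells with yeast and 100% = wells holding no yeast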
# NALP3 yeast inh = NALP3 inhibition in yeast; Yeast reconstituted NLRP3/ASC/caspase-1, beta-gal luminescence, 24 h; 330,000 tested, 0.39% active; AID 2825; inhibition, % at 10 µM;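 active = inhibition of 50% or more; inactive = inhibition below 50%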;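 note: plate controls were induced DMSO wells for no effect and uninduced yeast grown without galactose for full effect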
# TIM10 inh = TIM10 yeast growth inhibition; 330,000 tested, 1.4% active; AID 463195; S. cerevisiae TIM10 strain growth, BacTiter-Glo luminescence, 24 h; inhibition, % at 10 µM;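 active = inhibition of 40% or more at the single tested concentration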;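 note: wild-type TIM10 isogenic control strain grown at permissive 25 °C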
# tim23-1 inh = tim23-1 yeast growth inhibition. AID 463212. 330,000 tested, 1.3% active. S. cerevisiae tim23-1 growth, BacTiter-Glo luminescence, 24 h. inhibition, % at 20 µM;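 active = growth inhibition of the mutant yeast at or above 50%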;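 note: temperature-sensitive mutant grown at 25 °C; plate controls were DMSO-treated mutant yeast for no effect and medium wells lacking yeast for full effect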
# tim10-1 confirm = tim10-1 yeast growth inhibition, confirmed | shares compounds with tim10-1 inh | S. cerevisiae tim10-1 ts strain growth, BacTiter-Glo, 24 h | inhibition, % at 20 µM | 7,400 tested, 56% active | AID 463213;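 active = inhibition of yeast growth at or above a set limit in either of two repeat tests at 20 µM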;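 note: tim10-1 mutant grown at permissive 25 °C to find synthetic lethal compounds; 0% = DMSO yeast wells and 100% = medium wells without yeast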
# * = called active by the depositor; ? = inconclusive; / = not tested or not shown. An excerpt weighted towards active compounds, which were near 4.5% of everything screened.
SMILES,SKKanGAS inh,PfHsp90 set2,tim10-1 inh,NALP3 yeast inh,TIM10 inh,tim23-1 inh,tim10-1 confirm
O=C(c1ccc(-c2ccccc2)cc1)N1CCN(c2ncccn2)CC1,/,-16,43*,31,30,31,25
CN(C(=S)NC(=O)c1ccc(Cl)cc1)C1CCCCC1,40,7,42*,38,31,24,10
Cc1ccc(N(CC(=O)Nc2cc(C)cc(C)c2)S(=O)(=O)c2c(C)noc2C)cc1,7,5,36,12,29,28,/
CC1(C)CC2CC(C)(CN2S(=O)(=O)c2cccc(C(N)=O)c2)C1 (centres undefined),/,-5,17,10,2,29,/
CCCc1cc(C(=O)NNC(=S)NCc2ccccc2)cs1,-5,39,44*,15,34,17,29
Cc1ccccc1C(=O)O/N=C(\N)c1ccc([N+](=O)[O-])cc1,2,-10,53*,16,34,49,62*
Nc1ccc2nc(-c3ccccc3)[nH]c2c1,5,10,-10,18,9,2,/
Cc1c(C(=O)c2ccc(F)cc2F)c2ccccn2c1CCC#N,-4,19,27,30,15,18,/
O=C(O)CC/C(=N\Nc1ccc(Cl)cc1)c1cccs1,-4,19,41*,-6,10,36,14
O=C(CSc1ccc(-c2ccc(-n3cccn3)cc2)nn1)Nc1ccccc1F,-7,/,-14,2,-2,-5,/
CCCC(=O)N(CCN1CCOCC1)c1nc2c(C)ccc(C)c2s1,-6,3,42*,11,5,29,-4
COC(=O)C(=O)C1CCc2c(Cl)cc(OC)c(OC)c2C1=O (centres undefined),/,2,/,/,/,/,/
CCS(=O)(=O)c1ncc(Cl)c(C(=O)Nc2ccc(S(=O)(=O)N3CCC(C)CC3)cc2)n1,9,-17,42*,-1,-14,40,-34
CC(C)Cn1c(-c2csc3ccccc23)n[nH]c1=S,-4,-6,38,22,35,35,/
Cc1ccc(S(=O)(=O)NCC(c2ccco2)S(=O)(=O)c2ccccc2)cc1 (centres undefined),-12,/,44*,13,5,27,33*
CN(/N=C/c1ccccc1Cl)c1ncc(Cl)cc1C(F)(F)F,9,2,14,11,1,9,/
CC(=O)c1ccc(NC(=O)c2cc(CC(C)C)nc3ccccc23)cc1,-2,5,6,34,-9,11,/
CCCC(=O)Nc1ccc(C(=O)/C=C/c2ccc(SC)cc2)cc1,15,-8,45*,9,29,42,34*
O=C(CN1CCC(C(=O)c2ccc(Cl)cc2)CC1)Nc1ccc2c(c1)OCCO2,-3,10,44*,12,15,35,25
Cc1oc2c(CN3CCCC(C)C3)c(O)ccc2c(=O)c1-c1ccccc1 (centres undefined),1,15,7,18,3,4,/
Cc1nn(CC(=O)OCC(=O)c2ccccc2)c(C)c1[N+](=O)[O-],/,/,4,-6,-4,11,/
COc1cc(C(c2c(C)[nH][nH]c2=O)c2c(C)[nH][nH]c2=O)ccc1OCc1ccc([N+](=O)[O-])cc1,-18,/,57*,12,26,21,51*
O=C(OC1CCCCC1=O)c1cccc(S(=O)(=O)N2CCCCC2)c1 (centres undefined),11,-17,43*,16,23,47,22
COc1ccc(S(=O)(=O)NN(C)c2ncc(C(F)(F)F)cc2Cl)cc1,-4,5,40*,3,7,15,15
Cc1noc(C)c1NC(=O)N(C)C[C@H]1Oc2ccc(NC(=O)C3CC3)cc2C(=O)N([C@H](C)CO)C[C@@H]1C,/,14,3,18,-1,11,/
SMILES,SKKanGAS inh,PfHsp90 set2,tim10-1 inh,NALP3 yeast inh,TIM10 inh,tim23-1 inh,tim10-1 confirm
Cc1ccc(NC(=S)N2CCN(S(C)(=O)=O)CC2)cc1C,/,-32,3,6,15,11,/
CNC(=O)CSc1nnc(-c2ccccn2)n1Cc1ccco1,1,-5,21,-7,-1,5,/
CCCOc1ccccc1NC(=O)/C=C/C(N)=O,2,-11,62*,33,37,32,56*
COc1ccccc1N1CCN(C(=O)c2cc3sccc3n2C)CC1,10,17,43*,1,33,40,46*
COC(=O)/C=C\C(C#N)(C#N)N=Cc1ccc(OC)cc1,/,9,/,/,/,/,/
COc1ccc2oc(C(=O)Nc3ccc(N4CCOCC4)cc3)c(C)c2c1,0,-4,-5,20,-7,7,/
Nc1nnc(-c2ccccc2)s1,-1,-1,92*,10,5,21,8
Cn1c(SCC(=O)NC2CCCC2)nnc1-c1cccs1,4,-2,-8,8,5,-4,/
CC(=O)c1ccc(NC(=O)CCNC(=O)c2ccc(Cl)cc2)cc1,-7,-20,-22,12,11,-1,/
CCCCC(=O)Nc1ccc(NC(=S)NC(=O)CCCCl)cc1OC,2,-4,48*,17,35,22,39*
COC(=O)c1c(NC(=O)c2nn(C)cc2Cl)sc2c1CCCC2,38,/,50*,14,32,44,14
Cc1ccnc(NC(=O)c2ccccc2NC(=O)c2ccccc2)c1,-1,-4,50*,29,12,41,33*
Nc1ccccc1N=c1ssnc1Cl,/,6,/,/,/,/,/
CCCOc1ccc(N2C(=O)CC(N3CCC(O)(c4cccc(C(F)(F)F)c4)CC3)C2=O)cc1 (centres undefined),-1,3,56*,12,26,48,47*
Clc1ccc(-c2n[nH]c3c2CCC3)c(Cl)c1,96*,-8,41*,18,15,33,25
CCC(NC(=O)NNC(=O)c1ccncc1)(C(F)(F)F)C(F)(F)F,-2,1,-7,10,9,0,/
CCCC1(c2ccccc2)NC(=O)N(CC(=O)NCc2ccc(OC)cc2)C1=O (centres undefined),3,1,3,8,11,18,/
COc1cc(C)c(NC(=S)Nc2ccc(Cl)c(Cl)c2)cc1OC,4,-8,45*,-6,26,34,23
CN1/C(=C/C(=S)NC(=O)C2(C)CC2(Cl)Cl)C(C)(C)c2ccccc21 (centres undefined),28,27,1,13,27,37,/
Cc1ccc(CNc2ccc(N3CCN(C)CC3=O)cc2)cc1,/,-2,-5,18,-6,-13,/
CC(C)(C)n1nnnc1C(c1ccccc1F)N(Cc1ccco1)CC1CCCO1 (centres undefined),-5,10,41*,6,19,48,22
Cc1cc(OCC(O)CN2CCc3ccccc3C2)ccc1Cl (centres undefined),-1,-11,0,23,13,7,/

# Compound activity as filed in PubChem.
